Data: article PMC4336329 (PLoS ONE, 2015)
In all, about 310,000 compounds went through this assay and about 14,000 (4.5%) showed an effect of 50% or more. Effects have a minus sign here. The entries come from a sample that favours strong results as a whole.

The molecules below were run against human ether-à-go-go-related gene (hERG) potassium channel (human, UniProt Q12809) (assay: primary screen, population patch clamp on CHO cells stably expressing hERG; higher = less effect of the substance).
Chain of human ether-à-go-go-related gene (hERG) potassium channel (Q12809 whole entry, looked up): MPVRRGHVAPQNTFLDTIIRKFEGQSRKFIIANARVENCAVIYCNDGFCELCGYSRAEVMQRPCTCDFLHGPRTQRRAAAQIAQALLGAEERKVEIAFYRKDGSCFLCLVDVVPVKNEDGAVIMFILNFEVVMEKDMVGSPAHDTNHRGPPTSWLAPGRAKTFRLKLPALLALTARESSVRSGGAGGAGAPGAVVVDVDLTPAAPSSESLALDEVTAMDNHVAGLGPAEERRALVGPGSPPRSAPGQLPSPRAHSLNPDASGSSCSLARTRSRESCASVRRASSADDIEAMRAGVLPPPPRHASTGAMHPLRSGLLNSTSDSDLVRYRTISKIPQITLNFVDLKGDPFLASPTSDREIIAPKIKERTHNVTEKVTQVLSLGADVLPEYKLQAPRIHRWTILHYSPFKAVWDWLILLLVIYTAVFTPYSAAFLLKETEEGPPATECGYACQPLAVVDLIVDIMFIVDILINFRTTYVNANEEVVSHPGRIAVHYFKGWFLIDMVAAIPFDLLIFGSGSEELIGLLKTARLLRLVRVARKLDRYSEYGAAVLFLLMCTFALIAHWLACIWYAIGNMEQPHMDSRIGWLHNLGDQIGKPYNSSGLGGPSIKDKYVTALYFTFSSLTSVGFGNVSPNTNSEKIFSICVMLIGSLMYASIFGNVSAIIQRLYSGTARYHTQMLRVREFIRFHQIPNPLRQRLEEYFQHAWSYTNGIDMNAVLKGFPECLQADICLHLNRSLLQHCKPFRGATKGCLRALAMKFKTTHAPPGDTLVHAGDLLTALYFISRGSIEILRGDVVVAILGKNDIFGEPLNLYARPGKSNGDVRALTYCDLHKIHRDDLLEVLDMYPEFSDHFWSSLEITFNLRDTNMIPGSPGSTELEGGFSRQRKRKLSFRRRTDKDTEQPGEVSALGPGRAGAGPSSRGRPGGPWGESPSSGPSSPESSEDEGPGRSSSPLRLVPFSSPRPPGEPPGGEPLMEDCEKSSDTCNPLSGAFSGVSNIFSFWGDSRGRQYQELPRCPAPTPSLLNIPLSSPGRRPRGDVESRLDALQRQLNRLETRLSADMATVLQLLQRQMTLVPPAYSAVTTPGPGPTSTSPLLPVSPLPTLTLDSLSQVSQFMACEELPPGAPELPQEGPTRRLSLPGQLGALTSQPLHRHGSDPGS
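Note: peak tail current of the secondary pulse compared with the same well before compound.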

Structure (SMILES)	hERG current change (%, negative = inhibition) at 10uM
Cc1cccc(-c2nnc(SCC3CNC(=O)O3)n2-c2ccc(Cl)cc2)c1 (stereo not drawn)	-40.3%
COC(=O)c1ccc2c(=O)n(CCN3CCOCC3)c(SCC(=O)Nc3ccc(C)cc3)nc2c1	-69.5%
CN1C(=O)N(C)C(=O)C2(Cc3cc([N+](=O)[O-])ccc3N(C)C2c2ccccc2)C1=O (stereo not drawn)	-17.6%
CCOc1ccc(CCNC(=O)c2ccc(S(=O)(=O)N3CCCC3)cc2)cc1OCC	-8.47%
CC1Cc2ccccc2N1c1ncnc2c1nnn2Cc1ccccc1 (stereo not drawn)	-0.652%
COc1ccc(C(=O)C2CCCN(Cc3ccc(F)cc3F)C2)cc1F (stereo not drawn)	-29.8%
COC(=O)c1cc(S(=O)(=O)N2CCC(C)CC2)ccc1F	-18%
CCCn1c(N2CCN(Cc3ccc(Cl)cc3)CC2)nc2ccccc21.Cl	-69.8%
CCOC(=O)c1cnc2c(Cl)cc(Cl)cc2c1NCCCN1CCOCC1	-4.47%
O=C(CCC(=O)c1cccs1)NCc1cccc(C(F)(F)F)c1	-7.88%
CCOC(=O)CCN(Cc1ccccc1)S(=O)(=O)c1csc(C(N)=O)c1	-22.4%
O=C1CC(c2ccccc2)c2ccccc21 (stereo not drawn)	8.78%
Cn1c(-c2ccccc2)cnc1NCc1cc(Cl)ccc1O	19.9%
C=CCn1c(CCNC(=O)c2cccs2)nnc1SCC(=O)Nc1cccc(Cl)c1C	-57.6%
CCOCc1cc(CN2CCC(CCC(=O)NC3CC3)CC2)ccc1OC	-62.1%
O=C(COc1ccccc1)NCc1nnc2c3ccccc3c(-c3ccccc3)nn12	-64.6%
COCCN=c1scc(C)n1/N=C/C1CC2C=CC1C2 (stereo not drawn)	-55%
Cc1sc2nc(SCc3nc4ccccc4[nH]3)n(Cc3ccco3)c(=O)c2c1C	-9.15%
CC(C)CC(=O)Nc1nc2c(c(=O)[nH]1)CCCC2	17.9%
NC(=O)c1ccccc1N=Cc1cccnc1	-21%

Structure (SMILES)	hERG current change (%, negative = inhibition) at 10uM
COc1ccc(C(=O)C2CCN(CC(=O)Nc3ccccc3F)CC2)cc1	-17.2%
Cc1cc(C(=O)NC2CCCN(Cc3ccc(Cl)cc3)C2)c(C)o1 (stereo not drawn)	-11.9%
O=C(N/C(=C\c1cccc([N+](=O)[O-])c1)C(=O)N1CCCCC1)c1cccs1	7.93%
COc1ccccc1C(=O)NCc1ccc(-c2nc3ccccc3s2)cc1	-11%
CCCN1C(=O)c2ccccc2NC1c1ccc(Br)cc1 (stereo not drawn)	-18.1%
COc1ccc2cc(CN(CCc3ccccc3)Cc3nnnn3Cc3ccco3)c(=O)[nH]c2c1	-29.7%
COC(=O)C(NC(=O)c1ccco1)(Nc1nc(C2CC2)cs1)C(F)(F)F (stereo not drawn)	11.7%
COc1ccc(CCN(C(=O)c2ccco2)C(C(=O)NC2CCCC2)c2ccncc2)cc1OC (stereo not drawn)	-55%
CC1CCCCN1S(=O)(=O)c1ccc(C(=O)N(CCCN(C)C)c2nc3ccc(Br)cc3s2)cc1.Cl (stereo not drawn)	-37%
CC1(C)CC(=O)C(C=NCCN2CCN(C(=S)Nc3ccc(F)cc3)CC2)=C(O)C1	-27.8%
COc1ccc(C(CC(=O)N2CCCC2)c2c(OC)cc(OC)c3c(-c4ccccc4)cc(=O)oc23)cc1 (stereo not drawn)	-5.46%
COc1ccccc1NC(=O)CN1CCC(n2c(C)nc3cc(F)ccc32)CC1	-72.2%
COc1ccc(C(=O)/C=C/Nc2ccc(S(=O)(=O)Nc3cc(OC)nc(OC)n3)cc2)c(OC)c1	19.4%
COc1ccccc1CNc1ncnc2c1cnn2-c1ccccc1	-12.1%
COc1ccc(S(=O)(=O)Cc2ccc(C(=O)N3CCN(Cc4ccccc4)CC3)o2)cc1	-33.1%
COc1cccc(C(C(=O)NC2CCCC2)N(C(=O)c2ccco2)c2cccc(C(C)=O)c2)c1OC (stereo not drawn)	13.9%
CC(C)COc1ccc(C(=O)Nc2ccc(N3CCOCC3)cc2N2CCOCC2)cc1	1.07%
CC1(C)CC(=O)/C(=C(\O)CCCN2C(=O)c3ccccc3C2=O)C(=NCCO)C1	11.7%
N#CC1(NC(=O)COC(=O)CCCN=C2NS(=O)(=O)c3ccccc32)CCCCC1	15%
CC(C)N1CCN(CCCc2ccccc2)CC1CCO (stereo not drawn)	-4.39%

Structure (SMILES)	hERG current change (%, negative = inhibition) at 10uM
CCc1ccc(N2CC(C(=O)N3CCN(c4ccccn4)CC3)CC2=O)cc1 (stereo not drawn)	-24.3%
Cc1ccc2cc(C)c3nnc(SCC(=O)NCc4ccco4)n3c2c1	-25.5%
O=C(COc1ccc2c3c(c(=O)oc2c1)CCC3)Nc1ccc(CCO)cc1	21.2%
O=C(Nc1ccc(S(=O)(=O)NC2=NCCCCC2)cc1)c1ccco1	2.7%
O=c1cc(-c2ccc([N+](=O)[O-])cc2)c2cc3c(cc2[nH]1)OCCO3	-12%
CCc1ccccc1Nc1nc(-c2cccnc2)cs1	-3.32%
CC12CCC3C(CC=C4CC(O)CCC43C)C1C/C(=C\c1cccc(F)c1)C2=O (stereo not drawn)	7.89%
Cc1cc(=O)oc2c(C(=O)/C=C\c3cccs3)c(O)ccc12	11.1%
Cc1cccc(N(Cc2ccccc2)C(=O)CSC(C)C(=O)Nc2cc(C)on2)c1 (stereo not drawn)	-53%
COc1ccc(C2CC(c3ccc([N+](=O)[O-])cc3)=NN2C(C)=O)cc1 (stereo not drawn)	-64.5%
CCCCN(C(=O)CNC(=O)c1ccco1)C(C(=O)NC1CCCC1)c1ccc(OC)cc1 (stereo not drawn)	-20.1%
N#Cc1ccc(CN2CCN(C(=O)c3cn(Cc4ccccc4)nc3-c3cccnc3)CC2)cc1	-72.9%
COc1ccc(CNC(=O)C(c2ccncc2)N(C(=O)Cc2cccs2)c2ccc(C)cc2)cc1 (stereo not drawn)	-15.7%
CCn1c(=O)c2sccc2n2c(CCCC(=O)N3CCN(c4ccccn4)CC3)nnc12	-17.6%
C/C=C(\C)CN1CCCC(N(C)CCc2ccc(OC)c(OC)c2)C1 (stereo not drawn)	-27.5%
Cc1cccc2cc(CN(CCCN(C)C)C(=S)NCCc3ccccc3)c(=O)[nH]c12	-72%
Cc1ccc(N/N=C/c2ccncc2)cc1.Cl	4.03%
COC(=O)C1C(=O)NC(SC)=C(C#N)C1c1ccccc1 (stereo not drawn)	8.09%
O=C(c1ccc(Cn2c(=S)[nH]c3ccccc3c2=O)cc1)N1CCN(c2ccccn2)CC1	8.99%
OCC1(Cc2ccccc2)CCN(Cc2cc3ccccc3o2)CC1	-51.7%
